Compound activity as filed in PubChem.
A3G deaminase: blocks human APOBEC3G single-stranded DNA deamination | Q9HC16 | recombinant A3G, ssDNA deamination FAM/TAMRA fluorescence | inhibition, % at 20 µM | 0.28% of 330,000 active;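 active = inhibition of at least 40% at 20 µM, with no more than 30% in the related APOBEC3A deaminase screen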;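 note: plate controls were DMSO wells with A3G for no effect and wells lacking A3G enzyme for full effect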
PHOSPHO1 inh: inhibitors of human PHOSPHO1 phosphatase. Q8TCT1. recombinant PHOSPHO1, absorbance phosphatase assay. inhibition, % at 13.3 µM. 1.1% of 290,000 active. AID 1565; in the data active = inhibition above about 60%
eIF4H FP inh: inhibitors of RNA binding by human eIF4H | Q15056 | eIF4H fluorescence polarization binding assay | inhibition, % at 35 µM | 0.94% of 290,000 active | AID 2012;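 note: calls also rest on retests at 20 µM and on dose response follow-up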
MLLE-PAM2 inh: blocks PAM2 peptide binding to the PABP1 MLLE domain; P11940; GST-MLLE / FITC-PAM2 fluorescence polarization; inhibition, % at 20 µM; 0.36% of 360,000 active; in the data active = inhibition above about 35%, passing the limit was not always enough;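 note: plate controls were DMSO wells with GST-MLLE for no effect and wells lacking GST-MLLE protein for full effect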
Target sequence (P11940 whole entry, looked up, the tested form may be a part): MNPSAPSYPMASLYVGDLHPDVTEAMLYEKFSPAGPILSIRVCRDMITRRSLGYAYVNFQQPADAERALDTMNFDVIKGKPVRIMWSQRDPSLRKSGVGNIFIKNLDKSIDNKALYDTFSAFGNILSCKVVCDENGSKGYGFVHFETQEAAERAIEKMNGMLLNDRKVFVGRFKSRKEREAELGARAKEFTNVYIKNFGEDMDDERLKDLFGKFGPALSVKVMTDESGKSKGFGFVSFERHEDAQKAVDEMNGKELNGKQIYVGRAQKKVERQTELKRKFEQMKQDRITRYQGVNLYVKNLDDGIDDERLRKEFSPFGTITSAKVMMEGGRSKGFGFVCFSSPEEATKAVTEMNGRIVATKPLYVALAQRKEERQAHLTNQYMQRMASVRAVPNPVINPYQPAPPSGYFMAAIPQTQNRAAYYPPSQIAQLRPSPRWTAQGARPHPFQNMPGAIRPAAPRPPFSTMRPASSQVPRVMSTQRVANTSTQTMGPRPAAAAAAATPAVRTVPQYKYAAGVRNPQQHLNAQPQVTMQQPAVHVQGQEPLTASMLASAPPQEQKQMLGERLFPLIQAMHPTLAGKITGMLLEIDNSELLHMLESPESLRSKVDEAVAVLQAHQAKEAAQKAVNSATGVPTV
PABP FP inh: blocks human PABP binding to poly(A) RNA; P11940; fluorescence polarization; calls only at 35 µM; 1% of 290,000 active; AID 2014;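 note: calls also rest on retests at 20 µM and on dose response follow-up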
A3A deaminase: human APOBEC3A DNA deaminase inhibition; AID 493011; inhibition, % at 20 µM; 0.41% of 330,000 active; recombinant A3A, FAM/TAMRA ssDNA deamination fluorescence;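 active = at least 40% inhibition at 20 µM here, with at most 30% in a related deaminase screen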;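 note: plate controls were A3A with DMSO for no effect and wells lacking A3A enzyme for full effect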
An asterisk follows results filed as active; i = inactive; u = inconclusive; x = not tested or not shown; + = active, no number. Most compounds without a hit are left out; they make up all but 2.6% or so of the library. Unless noted, the rule behind the calls is not given here.

SMILES | A3G deaminase | PHOSPHO1 inh | eIF4H FP inh | MLLE-PAM2 inh | PABP FP inh | A3A deaminase
COc1ccc(/C=N/NC(=O)CCN2CCN(c3ccccc3)CC2)c(OC)c1OC | -4.0 | -7.1 | -11.9 | 1.7 | i | -4.7
CCN(CC)C(=O)C1=C(C)N(Cc2ccc(OC)cc2)C(=O)C(CC(=O)NC2CCCCC2)C1 (stereo unspecified) | x | x | x | 16.2 | x | x
CSc1nc(N)cc(=O)[nH]1 | -5.5 | 23.7 | 60.9 | 11.3 | + | -5.6
Cn1c(=O)c2c(-c3ccccc3)n(-c3ccccc3S)cc2n(C)c1=O | x | x | x | -2.4 | x | x
Cc1cc(C)n(CC(=O)NNC(=O)COc2ccc(Br)cc2F)n1 | -5.7 | x | x | 101.4* | x | -2.4
Nc1c(C(=O)Nc2ccccc2)sc2nc(-c3ccco3)ccc12 | 8.4 | 16.8 | 75.3* | -16.2 | + | 13.7
c1ccc(OCCSc2nnc3sc4ccccc4n23)cc1 | -7.4 | 13.5 | 1.4 | -15.3 | i | -7.8
CCc1nnc(NC(=O)CSc2ccc(-c3cccs3)nn2)s1 | 25.1 | 27.1 | u | 32.5 | + | -4.8
COc1cc(-c2coc3c(C(=O)NCc4ccc(C(F)(F)F)cc4)cccc23)ccc1O | x | x | x | -4.3 | x | x
Cc1c(N)cc(S(=O)(=O)O)cc1NC(=O)c1cccc([N+](=O)[O-])c1 | x | x | x | 12.9 | x | x
Cc1cc(C)n2nc(C(=O)OCC(=O)Nc3cc(S(=O)(=O)N4CCOCC4)ccc3Cl)nc2n1 | x | x | x | -23.9 | x | x
CCCCn1c(-c2csc(CC)c2)n[nH]c1=S | 31.5 | 14.1 | -7.0 | -13.5 | i | -1.1
CCCOc1ccc(N2C(=O)CC(N(CCc3ccc(OC)cc3)C(=O)/C=C/C(=O)O)C2=O)cc1 (stereo unspecified) | -3.7 | 36.8 | -3.0 | 9.5 | i | 2.4
CSc1nc(N2CCOCC2)c2c(c1C#N)CC(C(C)C)OC2 (stereo unspecified) | -6.4 | 43.7 | -6.3 | 4.3 | i | -3.6
CC(=O)c1c(C)[nH]c(C(=O)OCC(=O)Nc2ccc([N+](=O)[O-])cc2Cl)c1C | -3.2 | -2.0 | -0.6 | 1.7 | + | 2.4
CC1CC(C)(C)CC2(C1)NC(=S)N(c1ccccc1)N2 (stereo unspecified) | -1.6 | 97.9* | 4.9 | -13.9 | i | -0.4
Cc1nc2n(n1)C(O)c1cc([N+](=O)[O-])ccc1S2 (stereo unspecified) | -9.7 | 8.0 | -2.1 | x | i | 44.5*
Nc1nnc(SCc2ccccc2Cl)s1 | -4.6 | -74.3 | 7.2* | 1.1 | + | -2.9
Cc1nc2ccccc2n1-c1ccccc1 | -0.3 | 0.7 | -1.0 | -1.2 | i | 1.9
CCn1c(COc2ccccc2C)nnc1SCC(=O)CC(=O)Nc1ccccc1OC | -1.9 | -25.3 | 6.9 | -93.8 | i | 2.3
O=C(O)CC(c1ccccc1)n1cccc1 (stereo unspecified) | -6.3 | 86.6* | -13.9 | 4.3 | i | -2.0
O=C1C=CC(=O)c2c(O)c(N3CCN(CCO)CC3)c(Cl)c(O)c21 | x | x | x | 91.3* | x | x
CC(=O)Oc1ccc(OC(C)=O)c2c1CC1(C)OC1(C)C2 (stereo unspecified) | x | x | x | -5.3 | x | x
Cc1ccc2nc3c(cc(C#N)c(=O)n3-c3nccs3)c(=O)n2c1 | -5.5 | 6.4 | 98.5* | 2.5 | + | 3.3
O=C(O)C(=O)/C(=C\c1cccc2ccccc12)c1ccc2ccccc2n1 | 0.1 | 26.4 | 67.0* | -71.5 | + | -1.0
SMILES | A3G deaminase | PHOSPHO1 inh | eIF4H FP inh | MLLE-PAM2 inh | PABP FP inh | A3A deaminase
Cc1nn(C(C)C(=O)NNC(=S)Nc2ccc(Cl)cc2)c(C)c1[N+](=O)[O-] (stereo unspecified) | -4.3 | 94.5* | 8.7 | 29.4 | i | -4.4
N#CC1=C2SCN(Cc3ccccc3)CN2C(=O)CC1c1ccc2c(c1)OCO2 (stereo unspecified) | 4.3 | 63.2* | -0.1 | 19.1 | i | -5.3
CS(=O)(=O)NCCSc1cc(C(F)(F)F)nc2ccccc12 | -6.7 | 18.9 | 63.7* | -0.1 | + | -2.9
Cc1ccnc(NC(=O)CCc2c(C)nc3ncnn3c2C)c1 | -7.7 | 63.9* | -3.7 | -19.8 | i | -6.1
Cc1ccc(CNC(=O)CCCn2nc(C)c3c(C)n(-c4ccccc4)nc3c2=O)cc1 | -3.2 | 4.7 | 1.1 | 5.6 | i | -3.0
Cc1ccc(SC2CC(=O)N(c3ccc4c(c3)OCCO4)C2=O)cc1 (stereo unspecified) | -5.1 | -30.0 | -8.0 | 42.5* | i | -3.4
